# Reference: PubChem BioAssay (NCATS)
# Results filed as inconclusive are left out. A call without a number means that no potency is given here. A number with no mark means an inactive call. The source made the active and inactive calls. Calls follow the shape of the dose curve; as a rule, active = well fitted cell-killing curve with a large enough effect; inconclusive = small, poorly fitted or top-dose-only effect; inactive = no such curve, though single readings can be large or run the other way.
# Experiment: qHTS of pediatric cancer cell lines to identify multiple opportunities for drug repurposing: Primary screen for MG 63 (6-TG R) cells (AID 1347105); also: nearly all actives have a fitted effect of over 50% in size
# Settings: MG 63 (6-TG R) viability, CellTiter-Glo, 48 h; series mostly up to 46 µM
# Excerpt: Drug repurposing or repositioning has been offered as a strategy for drug development in oncology programs. This approach has special potential for childhood cancers and other rare or orphan diseases, where the expected return on new drug development has been a disincentive to pharmaceuticals. […] In this project we exploit the poly-pharmacology of drugs to discover new indications via phenotypic screening of a panel of 19 well-characterized cell lines derived from solid tumors seen in children and adolescents. The goal is to identify approved drugs with previously unrecognized anticancer properties that has the potential to reveal new mechanisms and biological processes involved in carcinogenesis or drug resistance. We employed a titration-based paradigm (quantitative high-throughput screening or qHTS), where all compounds were tested at multiple concentrations for their effect on cell viability. Concentration-response curves (CRCs) were derived directly from the primary screen, and both potency and efficacy values were used to identify compounds with robust bioactivity profiles. We screened the NIH Chemical Genomics Center (NCGC) Pharmaceutical Collection (NPC) and Mechanism Interrogation Plate (MIPE) small molecule collections of approved and investigational compounds against these cell lines; and measured metabolically active cells after 48 hours of compound treatment as a proxy for cell viability. […] Assay Submitter: Nathalia J. Martinez, National Center for Advancing Translational Sciences, National Institutes of Health, Rockville, MD, USA; email: natalia.martinez@nih.gov Shen, M et al. Quantitative high-throughput phenotypic screening of pediatric cancer cell lines identifies multiple opportunities for drug repurposing. Oncotarget 2017 Dec 19;9(4):4758-4772. PMID 29435139.
# The cells were obtained from University of North Carolina (UNC), Pediatric Preclinical Testing Program (PPT), and Coriell Institute (CI). qHTS cell viability assay: Cells were assayed in growth media at a density of 500-1,000 cells/well. Five microliters of cells were dispensed into 1,536-well, white, solid-bottom, TC-treated plates (Greiner Bio One) using a multidrop dispenser and incubated at 37 degrees C, 5% CO2, under a humidified atmosphere for 5 hours. Twenty-three nanoliters of compounds and controls (neutral control DMSO or positive control bortezomib at final concentration of 2.3 µM) were subsequently transferred by Kalypsys pintool. For primary screens, the MIPE collection was tested at 11-point dilutions (final concentrations range from 0.78 nM to 46 µM) and the NPC collection at 8-point dilutions (final concentrations range from 0.59 nM to 46 µM). Compounds tested in follow-up screens were assayed at 11-point dilutions. Cells were incubated for 48 hours, followed by addition of 3 µL of CellTiter-Glo (Promega). After a 15 min incubation at room temperature, samples were analyzed for luminescence intensity using a ViewLux High-throughput CCD imager equipped with clear filters.
# Potency is read from the fitted curve at half-maximal effect.
SMILES,Potency,"activity change, negative = cytotoxic"
O=c1cc[nH]c(=O)[nH]1,inactive,
O=S(=O)(O)NC1CCCCC1,inactive,
CCN(CC)CCNC(C(=O)OCCC(C)C)c1ccccc1 (stereo not given),inactive,
CNCC(O)c1ccc(O)c(O)c1 (stereo not given),inactive,
CC(O)COc1ccccc1 (stereo not given),inactive,
CC1(C)CO[C@@H](CC(=O)O)CN1,inactive,
COc1ccc2cc1Oc1cc3c(cc1OC)CC[N+](C)(C)[C@H]3Cc1ccc(cc1)Oc1c(OC)c(OC)cc3c1[C@@H](C2)[N+](C)(C)CC3,inactive,
C[C@@H](O)[C@H](N)C(=O)O,inactive,
NC(=O)c1ncn([C@@H]2O[C@H](CO)[C@@H](O)[C@H]2O)c1N,inactive,
O=C(O)COc1nn(Cc2ccccc2)c2ccccc12,inactive,
Cc1cc2c(cc1S(N)(=O)=O)S(=O)(=O)CCC2,inactive,
CCN(CC)CCNC(=O)c1cc(Cl)c(N)cc1OC,inactive,
CC(CN1c2ccccc2Sc2ccccc21)N(C)C (stereo not given),inactive,
CC1=C(CC(=O)O)c2cc(F)ccc2/C1=C\c1ccc(S(C)(=O)=O)cc1,inactive,
O=C(O)c1ccccc1-c1ccc(C(F)(F)F)cc1,inactive,
Cc1cc2nc3c(=O)[nH]c(=O)nc-3n(C[C@H](O)[C@H](O)[C@H](O)CO)c2cc1C,inactive,
O=Cc1ccccc1C=O,inactive,
CC1(C)Oc2ccc(C#N)cc2[C@@H](N2CCCC2=O)[C@@H]1O,inactive,
CC[C@H]1CN2CCc3cc(OC)c(OC)cc3[C@@H]2C[C@@H]1C[C@H]1NCCc2cc(OC)c(OC)cc21,2110 nM (active),
Cc1ccc(C(C)C)cc2c(C)ccc1-2,inactive,

SMILES,Potency,"activity change, negative = cytotoxic"
Cc1cc(CC(=O)O)n(C)c1C(=O)c1ccc(Cl)cc1,inactive,
CN1CCCCC1CCN1c2ccccc2Sc2ccc(S(C)=O)cc21 (stereo not given),inactive,
C[C@](N)(Cc1ccc(O)cc1)C(=O)O,,-28.9% [at 4.84 µM]
CCCCCCCCCCCCOS(=O)(=O)O,inactive,
Oc1ccc(C(O)CNCCCCCCNCC(O)c2ccc(O)c(O)c2)cc1O (stereo not given),inactive,
COc1cc(C)c(Cc2cnc(N)nc2N)cc1OC,inactive,
CN1CCOC(c2ccccc2)c2ccccc2C1 (stereo not given),inactive,
CN1CCC[C@@H]1Cc1c[nH]c2ccc(CCS(=O)(=O)c3ccccc3)cc12,inactive,
C[C@H](NC(CCc1ccccc1)C(=O)O)C(=O)N1CCC[C@H]1C(=O)O (stereo not given in full),inactive,
Nc1ccc(S(=O)(=O)Nc2nccs2)cc1,inactive,
C[C@H](N)[C@H](O)c1cccc(O)c1,inactive,
CCCCc1ncc(/C=C(\Cc2cccs2)C(=O)O)n1Cc1ccc(C(=O)O)cc1,inactive,
CC(C)(C(=O)O)c1ccc(C(O)CCCN2CCC(C(O)(c3ccccc3)c3ccccc3)CC2)cc1 (stereo not given),inactive,
CCN(CC)C(=O)Nc1ccc(OCC(O)CNC(C)(C)C)c(C(C)=O)c1 (stereo not given),inactive,
Nc1cc(=O)[nH]c(N)n1,inactive,
CN(N=O)C(=O)N[C@@H]1[C@@H](O)[C@H](O)[C@@H](CO)O[C@@H]1O,inactive,
O=C1O[C@H](CO)[C@@H](O)[C@H](O)[C@H]1O,inactive,
COC(=O)C1=C(C)NC(C)=C(C(=O)OC)C1c1ccccc1[N+](=O)[O-],inactive,
NC1CCN(c2cccc(Cl)n2)CC1,inactive,
CN(C)CCC=C1c2ccccc2CCc2ccccc21,inactive,
